High-throughput results: PubChem BioAssay, Milwaukee Institute for Drug Discovery
The list is not random: actives were taken first. Their share in the collection is about 6.9%.
Cy5 interf NS3h: Cy5 fluorescence quenchers or enhancers, artefact control for HCV NS3 helicase inhibitor project, biochemical, ChemBridge library, Cy5 readout | Cy5-dT15 DNA with NS3h, fluorescence interference; actives lie on both sides; signal over control mean, under 1 quenches | 16,000 compounds, 6% hits | fluorescence interference ratio at 100 µM;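 active = compound fluorescence over control fluorescence at most 0.8, a quencher, or at least a set upper limit, an enhancer; inactive = ratio between 0.8 and the set upper limit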
HCV NS3h FP: HCV NS3 helicase inhibitors, primary screen, biochemical, fluorescence polarization, ChemBridge library | 16,000 compounds, 1.6% hits | inhibition, % at 100 µM | Hepatitis C virus NS3 helicase | NS3h Cy5-dT15 DNA binding;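 active = inhibition above the average over every tested compound plus 3 SD, cut at about 40% in these data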
NS3h confirm: HCV NS3 helicase inhibitors, retest, confirmation, biochemical, fluorescence polarization, ChemBridge library | shares compounds with HCV NS3h FP | NS3h binding to Cy5-dT15 DNA | inhibition, % at 100 µM | 240 compounds, 20% hits;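 active = percent inhibition of 50% or more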
SSB FP counter: E. coli SSB-DNA binding inhibitors, counter-screen for HCV NS3 helicase inhibitor project, biochemical, fluorescence polarization, selected ChemBridge compounds; 240 compounds, 40% hits; E. coli SSB binding Cy5-dT15; inhibition, % at 100 µM; shares compounds with HCV NS3h FP; AID 720486, 2013;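 active = inhibition of at least 50%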;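 note: displacers lower Cy5 polarization so higher inhibition means more SSB displaced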
Target sequence (P0AGE0 whole entry, looked up): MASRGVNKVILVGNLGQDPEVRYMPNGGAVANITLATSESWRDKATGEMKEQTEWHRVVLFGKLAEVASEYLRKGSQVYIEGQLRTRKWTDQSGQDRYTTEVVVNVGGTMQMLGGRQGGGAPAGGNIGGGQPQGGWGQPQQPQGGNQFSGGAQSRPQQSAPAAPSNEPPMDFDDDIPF
Cy5 SSB fluor CB: Cy5 fluorescence interference with SSB-bound oligo, artefact control for HCV NS3 helicase inhibitor project, biochemical, E. coli SSB, selected ChemBridge compounds; shares compounds with HCV NS3h FP; Cy5-dT15/E. coli SSB fluorescence interference; actives lie on both sides; fluorescence interference ratio at 100 µM; 240 compounds, 8% hits; AID 720487, 2013;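 active = fluorescence interference ratio at or above 1.2, signal boosting, or at or below 0.8, signal quenching; inactive = ratio between 0.8 and 1.2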
Cy5 fluor confirm: Cy5-DNA-NS3h complex fluorescence interference, confirmation, artefact control for HCV NS3 helicase inhibitor project, biochemical, ChemBridge library. shares compounds with HCV NS3h FP. Cy5-dT15 DNA/NS3h fluorescence interference counterscreen. fluorescence interference ratio at 100 µM, hits read low. 240 compounds, 44% hits. AID 720489, 2013;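 active = fluorescence interference ratio at or below 0.8 quencher or at or above a set limitenhancer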
Numbers stand for hits; 0 = inactive.

SMILES	Cy5 interf NS3h	HCV NS3h FP	others
Cc1ccc(C(=O)Nc2ccc(N/C(N)=N\[N+](=O)[O-])cc2)cc1	0	0
O=C(Cn1c[n+]([N-][N+](=O)[O-])cn1)Nc1ccc([N+](=O)[O-])cc1	0	0
O=C(CF)NC(Nc1ccc(Br)cc1)C(Cl)(Cl)Cl (centres undefined)	0	0
Cc1[nH]c2cc(S(=O)(=O)O)c(Oc3ccccc3)cc2c1CCN	0	46	NS3h confirm=0;SSB FP counter=98;Cy5 SSB fluor CB=0;Cy5 fluor confirm=0
O=C(Cn1c[n+]([N-][N+](=O)[O-])cn1)Nc1ccc(NC(=O)Cn2c[n+]([N-][N+](=O)[O-])cn2)cc1	0.76	0
Cc1cc(C=C2C(=O)NC(=S)NC2=O)c(C)n1-c1ccccc1	0	0
Cc1ccc(N2C(=O)CC(=O)N(C)C2=S)cc1	0	0
CCCc1ccc(OCCNc2ccc([N+](=O)[O-])c3cccnc23)cc1	0	0
COc1ccc(C(c2c(O)c3ccccc3oc2=O)c2c(O)c3ccccc3oc2=O)cc1Cn1nc(C)c([N+](=O)[O-])c1C	0	0
Cc1ccc(C=C2C(=O)N(C)C(=O)N(C)C2=O)o1	0	0
COc1ccccc1OCC(=O)N1CCN(C)CC1	0	0
COC(=O)C(=O)/C(=C\c1ccc(-c2ccccc2[N+](=O)[O-])o1)C(=O)c1ccccc1	0	0
O=P(Oc1ccccc1)(Oc1ccccc1)C(NCc1ccccc1)c1ccccc1 (centres undefined)	0	0
COc1ccc(-c2ccc(C=C3C(=O)NC(=O)NC3=O)o2)c([N+](=O)[O-])c1	0.44	0
O=C1CC(=O)N(c2ccc(Cl)c(Cl)c2)C(=S)N1	0.62	0
Cc1ccc(N2C(=O)NC(=O)/C(=C\C=C\c3ccccc3)C2=O)cc1	0	0
Cc1ccc(S(=O)(=O)n2cc(C=C3C(=O)NC(=O)NC3=O)c3ccccc32)cc1	0.7	0
COc1cccc(CN2CCN(Cc3ccc(C)cc3)CC2)c1	0	0
O=[N+]([O-])c1ccc(NCCCO)c2ncccc12	0	0
CCOc1cc(C=C2C(=O)NC(=S)NC2=O)ccc1OCc1c(C)no[n+]1[O-]	0	0
CCNc1cc2oc(=O)cc(C(F)(F)F)c2cc1C	0	0
COC(=O)c1cccc(-c2ccc(C=C3C(=O)NC(=S)NC3=O)o2)c1	0.75	0
Oc1ccc(Br)cc1CN1CCN(Cc2ccc(F)cc2)CC1	0	0
CC1=NN(c2ccccc2)C(=O)C1=Cc1c(O)[nH]c(=O)[nH]c1=O	0.71	0
O=C1c2ccccc2-c2onc3c(Br)cc(N4CC4)c1c23	0.78	0
SMILES	Cy5 interf NS3h	HCV NS3h FP	others
O=[N+]([O-])c1ccc(N2CCNCC2)cc1NCCc1ccccc1	0.78	0
O=C1NC(=S)NC(=O)C1=Cc1ccc(OCc2cccc3ccccc23)cc1	0	52.6	NS3h confirm=0;SSB FP counter=66.0;Cy5 SSB fluor CB=0;Cy5 fluor confirm=0
COc1ccc(C(=O)NC(Cc2cnc[nH]2)C(=O)O)cc1 (centres undefined)	0	0
Cc1nc2ccc(I)cc2c(=O)n1-c1ccc([N+](=O)[O-])cc1Cl	0	0
COc1ccc(CN2CCN(Cc3cccc(Br)c3)CC2)cc1Br	0	0
CCn1cc(C=C2C(=O)NC(=O)NC2=O)c2ccccc21	0.73	0
COc1ccc(O)c(CN2CCN(Cc3ccc(F)cc3)CC2)c1	1.2	63.6	NS3h confirm=0;SSB FP counter=0;Cy5 SSB fluor CB=0;Cy5 fluor confirm=0
O=C1/C(=C/c2ccccc2O)N2CCC1CC2	0	0
COc1cccc(C=C2C(=O)NC(=O)NC2=O)c1	0	0
CCC1(c2ccccc2)C(=O)NC(=O)N(C(=O)c2ccccc2Br)C1=O (centres undefined)	0	0
O=[N+]([O-])c1ccc(N2CCCC2)c(F)c1Br	0	0
CCc1ccc(CN2CCN(C(=O)COc3ccc(Cl)cc3)CC2)cc1	0	0
O=c1oc2ccccc2c2c1C(c1ccccc1)c1c(c3ccccc3oc1=O)O2	0	0
COc1ccccc1CN1CCN(Cc2cc(Br)ccc2O)CC1	0	0
Cc1ccc(N2C(=O)CC(=O)NC2=S)cc1	0	0
O=C1NC(=S)NC(=O)C1=Cc1ccc(OCc2cccc(C(=O)O)c2)cc1	0	58.4	NS3h confirm=0;SSB FP counter=89.1;Cy5 SSB fluor CB=0;Cy5 fluor confirm=0
O=C1NC(=O)C(=Cc2ccccc2Cl)C(=O)N1	0	0
Cc1cc(OCc2ccc(F)cc2)c2c3c(c(=O)oc2c1)CCC3	0	0
CC1(C)C(=O)N(c2ccccc2)C(=O)N(c2ccccc2)C1=O	0	0
Cc1cc(OCc2ccc(Cl)cc2)c2c3c(c(=O)oc2c1)CCC3	0	0
Oc1ccc(Br)cc1CN1CCN(Cc2cccc(F)c2)CC1	0	0
O=C1NC(=O)N(c2ccc3c(c2)OCO3)C(=O)/C1=C/c1ccc(OCc2cccc(C(=O)O)c2)cc1	0	47.7	NS3h confirm=0;SSB FP counter=57.5;Cy5 SSB fluor CB=0;Cy5 fluor confirm=0.751
CN(C)c1ccc(C=C2C(=O)NC(=S)N(c3ccccc3F)C2=O)cc1	0	0
O=C1NC(=O)N(Cc2ccccc2)C(=O)/C1=C/c1ccc2c(c1)OCO2	0	0
O=C1NC(=O)N(c2ccccc2)C(=O)/C1=C\c1ccc(-c2ccc(C(=O)O)cc2)o1	0	83	NS3h confirm=91;SSB FP counter=94;Cy5 SSB fluor CB=0;Cy5 fluor confirm=0.76
SMILES	Cy5 interf NS3h	HCV NS3h FP	others
Cc1ccc(-c2ccc(C=C3C(=O)NC(=S)NC3=O)o2)cc1[N+](=O)[O-]	0	42
CCc1ccc(N2C(=O)NC(=O)/C(=C/C=C/c3ccco3)C2=O)cc1	0	42
O=C(Nc1ccc(Cl)cc1C(=O)c1ccccc1)c1cncc(Br)c1	0	0
CC(C)Oc1ccccc1C=C1C(=O)NC(=O)NC1=O	0	42	NS3h confirm=0;SSB FP counter=0;Cy5 SSB fluor CB=0;Cy5 fluor confirm=0
Cc1cc(-c2ccc(C=C3C(=O)NC(=S)NC3=O)o2)cc([N+](=O)[O-])c1C	0	0
O=C(Nc1nc2ccccc2s1)C(Cl)(Cl)Cl	0	0
O=C1NC(=S)NC(=O)C1=Cc1ccc(-c2cc(Cl)c([N+](=O)[O-])cc2Cl)o1	0	0
O=C(Nc1ccc(Br)cc1C(=O)c1ccccc1)c1ccc([N+](=O)[O-])cc1	0	0
Cc1ccc(N2C(=O)/C(=C/c3ccc(-c4ccc(C(=O)O)cc4)o3)C(=O)NC2=S)cc1	0	50	NS3h confirm=0;SSB FP counter=62;Cy5 SSB fluor CB=0;Cy5 fluor confirm=0
COc1ccc(CCNCc2cccc(Br)c2)cc1OC	0	0
O=Cc1cn(Cc2ccc(Cl)c(Cl)c2)c2ccccc12	0	0
O=C(Nc1ccc(Cl)cc1C(=O)c1ccccc1)c1ccc([N+](=O)[O-])cc1	0	0
COc1ccc(C=C2C(=O)NC(=S)NC2=O)c(OC)c1	0.78	0
